From the OligoGym collection come the findings set out here.
Note: reference of the scale not given here.

The target in one assay is NOL7. Kind of assay: pooled miR-30 sensor sort-seq; sequence = guide strand. The settings on record: shRNA.
Take TCGATGAACAGCTCCTCGCGTC: the sensor-assay potency score (higher = more potent) is -0.7.

TGTACTTTAACTTTCTTGGAGT: the sensor-assay potency score (higher = more potent) is -0.613. On the same count and under the same terms, then AACTTATTTACAGTAGTCCTGT, with -0.21; and TTTTTGTACTTTAACTTTCTTG, with -0.529; and TTAACTTCTTTCACCTTTCCTG, with -0.368. With TTAGTCTGTGAAGCTGTGGTTA, the sensor-assay potency score (higher = more potent) was -0.246.

In a further assay the target is NOLC1. Described as above. The settings on record: shRNA.
TTTAGGTACAGTCTTCTTGGGG: the sensor-assay potency score (higher = more potent) is -0.268.

Consider TAACTTTCGCTCTGGGACCTTG, for which the sensor-assay potency score (higher = more potent) is -0.857.

Consider TTAGGTACAGTCTTCTTGGGGG, for which the sensor-assay potency score (higher = more potent) stood at 0.125. Still for that read-out and setting: then TTGCTTTTTAGGTACAGTCTTC, with -0.681; and TTGACCTGGACAGAGATTGAGC, with -0.52. Regarding TTAGCTTTCTTAGCCACTGGTC, the sensor-assay potency score (higher = more potent) is -0.169. Same read-out and setting: then TTGCTTTAGAGACTACTGCCTT, with -0.589; and TTTAGTCTGAGCTTTAACTGTC, with 0.463. On the same count and under the same terms, then TTTGGTGAACTTCAAAACCTGA, with -0.529. On the same count and under the same terms, then TTGCCTGTAACTTTCGCTCTGG, with 0.151.

The target of the next assay is NOMO3. The description is as above. The settings on record: shRNA.
For the sequence TTCACCTTCCTCATTGCCGTTT, the sensor-assay potency score (higher = more potent) was -0.31.

For the sequence TAACTCATCTACCATCTCCTGC, the sensor-assay potency score (higher = more potent) is -0.337.

In the case of TTATTCATCTGCTTGACGGTGT, the sensor-assay potency score (higher = more potent) came to 0.998. Same read-out and setting: then TAGAACGCTTGCTCAAACCGGT, with 0.161; and TTGTCTTCTGTTTCTTGGCTTG, with -0.491. On the same count and under the same terms, then TAAAGCTTGACCCATAACGTAG, with -0.74; and TTTGGTGCAATTTTGATGGTGA, with 0.652. The same measure, in the same setting: then TGTTGCAACAATGTCAGCCAGC, with -0.925. As to TAACAGTGATTTTCTCTCCAGA, the sensor-assay potency score (higher = more potent) was -0.602. The same measure, in the same setting: then TTGTCTCTTTGCATCTTCTGGG, with -0.0196. With TGGAACACCATCTCCTTCGGGT, the sensor-assay potency score (higher = more potent) was -0.53. On the same count and under the same terms, then TATCTGACCACAGACACTGAAC, with -1.06; and TTGATCTCCACGTCCGACTTGA, with 0.49. TTATTTTGTATTTTCCAGGGAG showed a sensor-assay potency score (higher = more potent) of 0.546. TTGGTGTACAGCTTTATCTCGA: the sensor-assay potency score (higher = more potent) was 0.0866. Same read-out and setting: then TATGATGTTTACATCATCGATG, with -0.855.

Another assay deals with NOTCH4. The description is as above. The settings on record: shRNA.
Regarding TTGGCTGAACAGAAGTCCCGAA, the sensor-assay potency score (higher = more potent) was -0.0674. The same measure, in the same setting: then ATATATAGGAAAGAACATCTTA, with -0.0997; and TAGGGGTACACCATGTCCCTGC, with 0.0292. Consider TTAGGGTTCTTAAATAGCGATA, for which the sensor-assay potency score (higher = more potent) is -1.36.

Turning to TTTCTGGTCCTTACATATCTGC, the sensor-assay potency score (higher = more potent) was -1.07. On the same count and under the same terms, then TATATAGGAAAGAACATCTTAC, with 0.0056; and TTGGTGAGCGACGTCCGCCGGC, with -0.551. Still for that read-out and setting: then TTTAGGGTTCTTAAATAGCGAT, with -1.06.
